{
  "source": "PubChem BioAssay AID2732",
  "about": "(Emory University Molecular Libraries Screening Center, 2010)",
  "note": "Several values for one entry are separate records, joined by “and”; a condition that tells them apart may be missing. Identical values can stand only once. Among all 220,000 compounds or so, about 8,200 (3.7%) were called active.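 Rule for the calls: active = compounds that reduced the stress-induced luciferase reporter signal by more than about 70% of percent inhibition (limit read from the data); inactive = the rest.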 Only a selection was taken, and actives are over-represented in it overall. A structure can be active in one record and inactive in another.",
  "data": [
    {"test": "inhibitors of CHOP promoter induction, primary screen, cell-based, unfolded protein response, luciferase reporter (AID 2732);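 note: 0% = tunicamycin plus vehicle and 100% = wells without tunicamycin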", "details": "CHO-K1 CHOP-promoter luciferase, tunicamycin-induced, 15-18 h; at 10 µM; stronger effect = higher value", "values": [
      {"smiles": "Cc1cc(N2CCN(c3ccc(F)cc3)CC2)n2ncnc2n1", "inhibition": "1.35% (inactive)"},
      {"smiles": "Cc1ccc(-c2noc(CSc3nnc(-c4cccs4)n3C)n2)cc1", "inhibition": "-8.68% (inactive)"},
      {"smiles": "C[C@H](NC(=O)OC(C)(C)C)c1nnc(SCC(N)=O)o1", "inhibition": "26.6% (inactive)"},
      {"smiles": "Cc1ccc(S(=O)(=O)N(C)C)cc1NC(=O)COC(=O)c1c(C)noc1C", "inhibition": "22.9% (inactive)"},
      {"smiles": "COc1ccccc1Nc1nc(N)nc(CSC(=S)N2CCOCC2)n1", "inhibition": "9% (inactive)"},
      {"smiles": "CN(c1ccccn1)c1ncnc2[nH]ncc12", "inhibition": "16.3% (inactive)"},
      {"smiles": "COC(=O)/C=C\\C(=O)Nc1cccc([N+](=O)[O-])c1", "inhibition": "107% (active)"},
      {"smiles": "[O-][N+]12CCCCC1CCCC2CO", "note": "(stereo unspecified)", "inhibition": "-6.34% (inactive)"},
      {"smiles": "O=C(c1ccccc1)c1ccc2nc(N3CCCCC3)c3nncn3c2c1", "inhibition": "19.1% (inactive)"},
      {"smiles": "Cc1ccc2nc(NC(=O)C3CCN(S(=O)(=O)c4ccc5c(c4)oc(=O)n5C)CC3)sc2c1", "inhibition": "80.1% (active)"},
      {"smiles": "CC(C)(C)C(=O)NNC(=O)c1ccc(Oc2cc(Cl)cc(Cl)c2)o1", "inhibition": "1.32% (inactive)"},
      {"smiles": "Cc1ccc(S(=O)(=O)/N=C(/Nc2ccccn2)c2ccc(Cl)cc2)cc1", "inhibition": "14.2% (inactive)"},
      {"smiles": "COc1ccc(CCNC(=O)c2ccco2)cc1", "inhibition": "14.1% (inactive)"},
      {"smiles": "O=C(COc1ccccc1)NCCc1nc2ccccc2[nH]1", "inhibition": "-0.39% (inactive)"},
      {"smiles": "COc1ccc(OCC(O)CNCCNc2nccc(C(F)(F)F)n2)cc1", "note": "(stereo unspecified)", "inhibition": "3.94% (inactive)"},
      {"smiles": "O=C(Nc1nc2c(F)cc(F)cc2s1)C1COc2ccccc2O1", "note": "(stereo unspecified)", "inhibition": "17.5% (inactive)"},
      {"smiles": "Cc1ccc(-c2cc(C(=O)N/N=C/C=C/c3ccccc3)n[nH]2)o1", "inhibition": "13.4% (inactive)"},
      {"smiles": "COc1cc(N2C(=O)CC3(CCCC3)CC2=O)cc(OC)c1OC", "inhibition": "-7% (inactive)"},
      {"smiles": "CCN(CC)CCn1c(N)c(S(=O)(=O)c2ccccc2)c2nc3ccccc3nc21", "inhibition": "-7.46% (inactive)"},
      {"smiles": "CCCc1c(C(=O)Nc2ccc(F)cc2)cnn1-c1ccccc1", "inhibition": "14.9% (inactive)"},
      {"smiles": "Cn1c(CC2Sc3ccccc3NC2=O)nnc1SCC(=O)c1ccc(Cl)cc1", "note": "(stereo unspecified)", "inhibition": "11.3% (inactive)"},
      {"smiles": "CCOC(=O)c1cnc(SCc2nc(N)nc(Nc3ccc(OC)cc3)n2)nc1N", "inhibition": "27.6% (inactive)"},
      {"smiles": "CC1=CC(C)(C)NC(=S)N1NC(=O)c1ccccc1Cl", "inhibition": "-2.87% (inactive)"},
      {"smiles": "CC(=O)Nc1nc2c(s1)C(=O)NCC(C)(C)C2", "inhibition": "12.8% (inactive)"},
      {"smiles": "Cc1ccc(N2C(=O)CN=C2Nc2nc(C)cc(C)n2)cc1", "inhibition": "17% (inactive)"},
      {"smiles": "Cc1ccc(SCc2c(C(=O)N/N=C/C3CC=CCC3)nnn2-c2nonc2N)cc1", "note": "(stereo unspecified)", "inhibition": "36.4% (inactive)"},
      {"smiles": "O=C(NCC1COc2ccccc2O1)C1(c2ccccc2)CCCC1", "note": "(stereo unspecified)", "inhibition": "17.7% (inactive)"},
      {"smiles": "CC(C)Cc1ccc(C(C)C(=N)N)cc1", "note": "(stereo unspecified)", "inhibition": "4.47% (inactive)"},
      {"smiles": "CC(C)Cc1nnc(NC(=O)CCC(=O)Nc2ccc3cn[nH]c3c2)s1", "inhibition": "-20.9% (inactive)"},
      {"smiles": "O=C(Nc1ccccc1C(F)(F)F)N1CCCC1c1cccnc1", "note": "(stereo unspecified)", "inhibition": "4.33% (inactive)"},
      {"smiles": "CCOC(=O)c1ccc(NC(=O)c2nc[nH]c2C(=O)NCc2ccccc2)cc1", "inhibition": "94.5% (active)"},
      {"smiles": "CCOc1c(Nc2cccc(Cl)c2)c(=O)c1=O", "inhibition": "18.3% (inactive)"},
      {"smiles": "COc1cc(OC)c(OC)cc1/C=N/Nc1ncnc2c1[nH]c1ccc(C)cc12", "inhibition": "-33.8% (inactive)"},
      {"smiles": "CCOc1ccc(C2c3[nH]c4ccccc4c3CCN2Cc2cccn2-c2ncccn2)cc1", "note": "(stereo unspecified)", "inhibition": "-20% (inactive)"},
      {"smiles": "Cc1ccc(-c2noc(CN3CCN(Cc4ccccc4)CC3)n2)cc1", "inhibition": "38.4% (inactive)"},
      {"smiles": "Cc1noc(C)c1/C=N/Nc1ccc2ccccc2n1", "inhibition": "16.5% (inactive)"},
      {"smiles": "COc1ccc(S(=O)(=O)N(CC(=O)N/N=C/c2ccccc2C(=O)O)c2ccccc2OC)cc1", "inhibition": "-10.7% (inactive)"},
      {"smiles": "CC1(C)CCCC2=C1CC1C(=O)N(c3ccccc3)C(=O)C1C2", "note": "(stereo unspecified)", "inhibition": "12% (inactive)"},
      {"smiles": "O=C(Nc1ccc(S(=O)(=O)Nc2nccs2)cc1)c1cc(-c2ccncc2)nc2ccccc12", "inhibition": "7.48% (inactive)"},
      {"smiles": "COP1(=O)C[C@@H](O)[C@@H](O)[C@@H](COCc2ccccc2)O1", "note": "(stereo partly specified)", "inhibition": "-7.84% (inactive)"},
      {"smiles": "Nc1c(Cl)cc(S(N)(=O)=O)cc1S(N)(=O)=O", "inhibition": "4.35% (inactive)"},
      {"smiles": "O=c1c(Cl)c(NCc2ccc(F)cc2Cl)cnn1C12CC3CC(CC(C3)C1)C2", "inhibition": "78.6% (active)"},
      {"smiles": "Cc1nnsc1C(=O)N/N=C/c1ccccc1Cl", "inhibition": "-17.2% (inactive)"},
      {"smiles": "O=C(c1ccc(CSc2ccccc2)cc1)N1CCCCCC1", "inhibition": "23.8% (inactive)"},
      {"smiles": "Fc1ccc(-n2c(Cc3ccccc3)nnc2SCc2nc(-c3ccc(Cl)cc3)no2)cc1", "inhibition": "82.2% (active)"},
      {"smiles": "Cc1ccc(/C=C/C(=O)O)cc1S(=O)(=O)N1CCC(Cc2ccccc2)CC1", "inhibition": "-11.4% (inactive)"},
      {"smiles": "COC(OC)c1ccnc(SCc2ccccc2Cl)n1", "inhibition": "15.3% (inactive)"},
      {"smiles": "CO/N=C/c1ccc(N2CCN(C(=O)c3cccc(Cl)c3)CC2)c([N+](=O)[O-])c1", "inhibition": "71.8% (active)"},
      {"smiles": "O=S(=O)(c1ccc2c(c1)OCCO2)N1CCc2ccccc21", "inhibition": "32.4% (inactive)"},
      {"smiles": "CCOc1ccccc1C1CC(c2cccc(NS(C)(=O)=O)c2)=NN1C(=O)c1ccccc1", "note": "(stereo unspecified)", "inhibition": "-2.91% (inactive)"},
      {"smiles": "Cc1cccc(-[n+]2c(-c3cccc(Br)c3)[nH]c3nc4ccccc4nc32)c1", "inhibition": "18.3% (inactive)"},
      {"smiles": "COC(=O)c1ccc(Oc2nc(Nc3ccc(F)cc3)nc(N3CCCC3)n2)cc1", "inhibition": "73.6% (active)"},
      {"smiles": "Nc1nc(Sc2ncccc2[N+](=O)[O-])n[nH]1", "inhibition": "-14.3% (inactive)"},
      {"smiles": "CCOc1ccc(/C=N/NC(=O)CSc2ccccn2)cc1O", "inhibition": "3.02% (inactive)"},
      {"smiles": "Cc1cc(C(F)(F)F)nn1-c1nc(-c2ccco2)cc(C(F)(F)F)n1", "inhibition": "30.6% (inactive)"},
      {"smiles": "Cc1cc(NCc2cccnc2)no1", "inhibition": "3.98% (inactive)"},
      {"smiles": "O=C(CSc1ccccc1)Nc1nnc(/C=C/c2ccccc2)s1", "inhibition": "88.6% (active)"},
      {"smiles": "CCCCCC(O)c1cccc(OCc2ccc3ccccc3n2)c1", "note": "(stereo unspecified)", "inhibition": "88.4% (active) and -8.07% (inactive)"},
      {"smiles": "CC(C)(C)C1CCC(OC(=O)CCC(=O)Nc2ccccc2)CC1", "note": "(stereo unspecified)", "inhibition": "71.5% (active)"},
      {"smiles": "c1ccc(CSc2nnc(-c3ccco3)c(-c3ccco3)n2)cc1", "inhibition": "-37.2% (inactive)"},
      {"smiles": "O=S(=O)(c1ccc(NC(=S)NN=C(C2CC2)C2CC2)cc1)N1CCOCC1", "inhibition": "-4.48% (inactive)"}
    ]}
  ]
}
